Experimental data: PubChem BioAssay AID1259417 (TB Discovery Research, Infectious Disease Research Institute, 2018)
Hit rate of the full screen: of about 1,100 compounds, about 760 (69%) were called active. No rule for the calls is given here. The set was probably picked from earlier hits. The list shows a part of the results.

Assay: M. tuberculosis growth inhibition, HTS (AID 1259417);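 also: bacteria grown with compound for 5 days at 37 °C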
Conditions: stronger effect = higher value, concentration not given here
[1] = M. tuberculosis DsRed fluorescence growth inhibition
[2] = M. tuberculosis growth inhibition

O=C(Nc1nnc(-c2ccc(Br)cc2)o1)c1ccc(Cl)s1
inhibition [1]: 32.9% (active)
inhibition [2]: 79.2%

O=C1c2ccccc2C(=O)N1CCCCN(C(=O)c1cc([N+](=O)[O-])cc([N+](=O)[O-])c1)c1ccc(Cl)cc1
inhibition [1]: 97.2% (active)
inhibition [2]: 92.5%

COc1ccc(CNC(=O)c2c(C)nc3ccccn23)cc1
inhibition [1]: 99.4% (active)
inhibition [2]: 100%

Cc1ccc(C)c(-c2nnc(NC(=O)c3ccccc3F)o2)c1
inhibition [1]: 80.6% (active)
inhibition [2]: 85.5%

Oc1ccc(Br)cc1-c1nc(-c2cccs2)c(-c2cccs2)[nH]1
inhibition [1]: 1.19% (inactive)
inhibition [2]: -11.5%

c1ccc(-c2nc(NCCCn3ccnc3)c3oc4ccccc4c3n2)cc1
inhibition [1]: 98.9% (active)
inhibition [2]: 99.5%

C=CCn1c(-c2cccs2)nc2ccccc21
inhibition [1]: 97.1% (active)
inhibition [2]: 100%

CC(C)(C)NCCCCOc1ccc(Cl)cc1C(C)(C)C
inhibition [1]: 59% (active)
inhibition [2]: 43.9%

CCN1CCN(c2ccc(NC(=O)CC34CC5CC(CC(C5)C3)C4)cc2Cl)CC1
inhibition [1]: 32.7% (active)
inhibition [2]: 46.9%

Cc1ccc(-c2nc(NC(=O)CO)cs2)cc1
inhibition [1]: 99.1% (active)
inhibition [2]: 100%

NC(CC(=O)c1ccc(Cl)cc1Cl)C(Cl)(Cl)Cl (configuration not stated)
inhibition [1]: 99.7% (active)
inhibition [2]: 99.4%

COc1ccc(C(=O)Nc2cc(OC)c(NC(=O)c3ccco3)cc2OC)cc1
inhibition [1]: 0.929% (inactive)
inhibition [2]: -7.24%

CCc1nc2sc(C(=O)NCc3ccc(F)cc3)c(N)c2c(C(F)(F)F)c1C
inhibition [1]: 41.1% (active)
inhibition [2]: 20.9%

O=C(Nc1nnc(-c2ccc3c(c2)CCCC3)o1)c1ccccc1Br
inhibition [1]: 2.76% (inactive)
inhibition [2]: -9.29%

Cc1cc(OCC(=O)NC2C3CC4CC(C3)CC2C4)cc(C)c1Br (configuration not stated)
inhibition [1]: 98.6% (active)
inhibition [2]: 72%

CC(C)C(=O)Nc1nnc(-c2ccccc2)o1
inhibition [1]: 1.9% (inactive)
inhibition [2]: 2.21%

O=C(Nc1ccc(-c2nc3ccccc3c(=O)o2)cc1)c1ccccc1I
inhibition [1]: 78.1% (active)
inhibition [2]: 85.2%

O=C(Nc1ccn(Cc2ccc(Cl)cc2)n1)c1ccc2c(c1)OCO2
inhibition [1]: 100% (active)
inhibition [2]: 99.3%

C=CCc1cc(C)ccc1OCCCn1ccnc1
inhibition [1]: 92.4% (active)
inhibition [2]: 97.1%

Cc1cc(OCCCCn2ccnc2)ccc1C(C)C
inhibition [1]: 99.8% (active)
inhibition [2]: 98.9%

CCCn1nnc(NC(=O)COc2ccc(C3CCCCC3)cc2)n1
inhibition [1]: 26.3% (active)
inhibition [2]: 72.9%

Cc1cc(Nc2ccc(C)c(Cl)c2)n2ncc(-c3ccccc3)c2n1
inhibition [1]: -7.72% (inactive)
inhibition [2]: 1.18%

CC1=NN(C(=O)c2ccccc2)C(O)(c2ccncc2)C1 (configuration not stated)
inhibition [1]: 97.7% (active)
inhibition [2]: 94.3%

Oc1ccccc1-c1n[nH]c(/C=C/c2ccc(Cl)cc2)n1
inhibition [1]: 2.06% (inactive)
inhibition [2]: -29.9%

CCCn1nnnc1NC(=O)c1cccs1
inhibition [1]: 18.2% (inactive)
inhibition [2]: 29.4%

Cc1ccc(-c2csc3ncn(C(C)C(=O)OC4CCCCC4)c(=O)c23)cc1C (configuration not stated)
inhibition [1]: -0.545% (inactive)
inhibition [2]: -11%

Cc1ccc(CSc2nnc(CCCCCNC(=O)OC(C)(C)C)o2)cc1
inhibition [1]: 30.6% (active)
inhibition [2]: 36.2%

O=C(Nc1ccc2c(c1)CCC2)c1ccc(Br)s1
inhibition [1]: 25.5% (inactive)
inhibition [2]: 10.7%

CCC(Sc1nc2ccccc2o1)C(=O)Nc1nnc(C)s1 (configuration not stated)
inhibition [1]: 92.7% (active)
inhibition [2]: 96.2%

O=C(OCc1ccc(F)cc1)c1ccc2ccccc2n1
inhibition [1]: 3.6% (inactive)
inhibition [2]: 5.51%

CC(=O)N1CCN(c2cc3c(cc2F)c(=O)c(C(=O)O)cn3C2CC2)CC1
inhibition [1]: 97.5% (active)
inhibition [2]: 97.7%

CC(C)c1ccc(-c2csc(NC(=O)c3ccc4c(c3)OCCO4)n2)cc1
inhibition [1]: -4.25% (inactive)
inhibition [2]: -26.1%

CCOC(=O)CSc1ncnc2c1cnn2-c1ccccc1
inhibition [1]: 13.4% (active)
inhibition [2]: 70.7%

CC(C)(C)NC(=O)COC(=O)c1snc(C(=O)NC2CCCCC2)c1N
inhibition [1]: 21.4% (active)
inhibition [2]: 66.6%

CCOc1cc(CNCCO)cc(Br)c1OCc1ccc(Cl)cc1Cl
inhibition [1]: 37.7% (active)
inhibition [2]: 41.3%

Clc1ccc(OCCCn2ccnc2)cc1Cl
inhibition [1]: 98.6% (active)
inhibition [2]: 99.3%

COC(=O)CSc1nc2c(c(-c3ccco3)c1C#N)CCCC2
inhibition [1]: 2.74% (inactive)
inhibition [2]: -22.6%

CCOC(=O)COc1ccc2c(C)c(CC(=O)OC)c(=O)oc2c1
inhibition [1]: 11.2% (active)
inhibition [2]: 54.4%

CCOC(=O)COc1ccc(C=C2Oc3cc(OC)ccc3C2=O)cc1
inhibition [1]: 60.8% (active)
inhibition [2]: 79.9%

COC(=O)CN1C(c2ccc(OC)cc2)=Nc2ccc(Cl)cc2C1c1ccccc1 (configuration not stated)
inhibition [1]: 52.5% (active)
inhibition [2]: 79.3%

CCOC(=O)c1c(CSc2ccccc2)n(-c2ccccc2)c2ccc(O)c(CN(C)C)c12
inhibition [1]: 92.7% (active)
inhibition [2]: 91.9%

c1ccc(C2=Nc3ccccc3OC2)cc1
inhibition [1]: 97.6% (active)
inhibition [2]: 97.5%

Nc1ccccc1Nc1ccccc1
inhibition [1]: 98.6% (active)
inhibition [2]: 98.4%

COc1cc(NC(=O)C(Cl)Cl)c(OC)cc1Cl
inhibition [1]: 7.63% (inactive)
inhibition [2]: 4.68%

CCOC(=O)C1CCCN(c2ccc([N+](=O)[O-])c3nonc23)C1 (configuration not stated)
inhibition [1]: 29.3% (active)
inhibition [2]: 67.6%

Nc1ccccc1NCCOc1ccccc1
inhibition [1]: 98.3% (active)
inhibition [2]: 98.7%

CCn1ccnc1CN(C)Cc1cn(-c2ccc(C)cc2)nc1-c1cccc(C)c1
inhibition [1]: 14.8% (inactive)
inhibition [2]: 8.21%

NC(=O)c1c(NC(=O)c2cc3ccccc3oc2=O)sc2c1CCCCCC2
inhibition [1]: 3.53% (inactive)
inhibition [2]: -10.8%

O=C(c1ccco1)N(CCCn1ccnc1)c1nc2ccc(Br)cc2s1
inhibition [1]: 98.9% (active)
inhibition [2]: 98.4%

CC(C)(C)c1cc(Cl)ccc1OCCCCn1ccnc1
inhibition [1]: 99.7% (active)
inhibition [2]: 99.7%

CCOC(=O)Cn1nnc(-c2ccc(OCc3ccccc3C)cc2)n1
inhibition [1]: 91.8% (active)
inhibition [2]: 96.9%

Cc1ccc(-c2nsc(SCC(=O)Nc3ccc4c(c3)OCO4)n2)cc1
inhibition [1]: 9.75% (inactive)
inhibition [2]: 1.51%

CCn1cc(C(=O)O)c(=O)c2cc(F)c(N3CCN(C(=S)Nc4cc(C(F)(F)F)ccc4Cl)CC3)cc21
inhibition [1]: 47.9% (active)
inhibition [2]: 61.9%

NC(=O)c1c(NC(=O)c2ccc(COc3ccccc3Cl)cc2)sc2c1CCCC2
inhibition [1]: -7.68% (inactive)
inhibition [2]: -40%

O=c1c2ccccc2nc(C=Cc2ccc([N+](=O)[O-])o2)n1-c1cccc(O)c1
inhibition [1]: 6.18% (inactive)
inhibition [2]: -1.52%

Clc1ccc(OCc2ccccc2Cl)c(CNC2CCCCC2)c1
inhibition [1]: 99.2% (active)
inhibition [2]: 99.3%

COc1ccc(CCNc2nc(-c3ccccn3)cs2)cc1OC
inhibition [1]: 89.5% (active)
inhibition [2]: 78%

O=C(Nc1nnc(-c2ccccc2Cl)o1)c1ccco1
inhibition [1]: -3.23% (inactive)
inhibition [2]: -7.63%

Cc1cc(=O)[nH]c(-n2nc(C)cc2C)n1
inhibition [1]: 91.4% (active)
inhibition [2]: 94.9%

Brc1ccc(-c2nn(-c3ccccc3)cc2CNCc2ccccc2)cc1
inhibition [1]: 23.1% (active)
inhibition [2]: 39.4%

CCOC(=O)CSc1nc(-c2ccccc2)ns1
inhibition [1]: 51.6% (active)
inhibition [2]: 86.5%

CCOC(=O)C(Cc1ccccc1)C(=O)Nc1cccc2ccccc12 (configuration not stated)
inhibition [1]: -0.257% (inactive)
inhibition [2]: -5.18%

O=C(COc1ccc(-c2ccccc2)cc1)OC1CCCCC1
inhibition [1]: 26.1% (active)
inhibition [2]: 58.6%

Cc1cc(C)nc(N=C(N)Nc2cc(Cl)ccc2Oc2ccccc2)n1
inhibition [1]: 97.1% (active)
inhibition [2]: 99.6%

CC1CCCN(CCC(=O)c2ccc(Br)cc2)C1 (configuration not stated)
inhibition [1]: 72.2% (active)
inhibition [2]: 84.5%

O=C(OCC#CCSc1nnc(-c2ccc([N+](=O)[O-])cc2)o1)c1cccs1
inhibition [1]: 65.7% (active)
inhibition [2]: 72.9%

O=C(Nc1nnc(-c2ccc(Cl)cc2)o1)c1ccc(Br)cc1
inhibition [1]: 94.3% (active)
inhibition [2]: 95.3%

COC(=O)COc1ccc2c(=O)c(-c3ccccc3OC)coc2c1
inhibition [1]: 16.1% (active)
inhibition [2]: 38.3%

COc1ccccc1N1C(=O)c2cccc3cc([N+](=O)[O-])cc(c23)C1=O
inhibition [1]: 89.8% (active)
inhibition [2]: 95.8%

CC1CCCN(c2ccc([N+](=O)[O-])s2)C1 (configuration not stated)
inhibition [1]: 97.6% (active)
inhibition [2]: 99.3%

COc1ccc(-c2c(C)[nH]n3c(=O)c(Cc4ccccc4)c(C)nc23)cc1
inhibition [1]: 96.2% (active)
inhibition [2]: 81.3%

CCC(C)Oc1ccc(C(=O)NC(=S)Nc2ccc3c(c2)COC3=O)cc1 (configuration not stated)
inhibition [1]: 30.7% (active)
inhibition [2]: 25.2%

Cc1ccc(-c2ccc(OCC(=O)OCc3ccccc3)cc2)cc1
inhibition [1]: 53.2% (active)
inhibition [2]: 82.9%

COc1cc2c(cc1NC(=O)Nc1ccc(Cl)cc1)oc1ccccc12
inhibition [1]: 0.315% (inactive)
inhibition [2]: -15.8%

COc1cccc(-c2csc(N3CCN(C(=O)NC45CC6CC(CC(C6)C4)C5)CC3)n2)c1
inhibition [1]: 3.33% (inactive)
inhibition [2]: -30.6%

CCc1nc2ccccc2n1CC(O)COc1ccc(I)cc1 (configuration not stated)
inhibition [1]: 99.5% (active)
inhibition [2]: 100%

O=C(Nc1nnc(-c2ccc(Br)cc2)o1)c1cc(Cl)sc1Cl
inhibition [1]: 8.56% (inactive)
inhibition [2]: 28.1%

CCCCc1ccc(NC(=O)c2cc3cc(Br)cc(OC)c3oc2=O)cc1
inhibition [1]: 4.42% (active)
inhibition [2]: 82.8%

COc1ccc(N2C(=O)C(F)(F)C2c2ccccc2F)cc1 (configuration not stated)
inhibition [1]: 33.6% (active)
inhibition [2]: 75.8%

CC12CC3CC(C)(C1)CC(CNCc1ccccc1O)(C3)C2
inhibition [1]: 98.9% (active)
inhibition [2]: 99.3%

N#Cc1ccc(-c2ccc(OCC(=O)Nc3cccnc3)cc2)cc1
inhibition [1]: 43% (active)
inhibition [2]: 88.1%

Fc1cccc2sc(Nc3nc(-c4ccccn4)cs3)nc12
inhibition [1]: 99.5% (active)
inhibition [2]: 101%

Cc1ccc(-c2csc(-c3ccncc3)n2)cc1C
inhibition [1]: 86.8% (active)
inhibition [2]: 97.1%

CNc1nc(SC)nc2ccsc12
inhibition [1]: 99.7% (active)
inhibition [2]: 98.9%

CCn1c(CNc2ccc(F)cc2)nnc1SCC(=O)OC1CCCCC1
inhibition [1]: 0.628% (inactive)
inhibition [2]: -6.89%

Cc1ccnc(NC(=O)COc2ccc([N+](=O)[O-])cc2)c1
inhibition [1]: -0.546% (inactive)
inhibition [2]: 11.9%
